Assay outcomes (PubChem BioAssay)
ADAM10 inh: inhibits human ADAM10. recombinant ADAM10, EDANS/DABCYL FRET peptide cleavage, 3 h. inhibition, % at 7 µM. 370,000 compounds, 0.62% hits;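 active means inhibition above a per-campaign cutoff equal to the mean of compounds falling between control-based bounds plus 3 SD, cut at about 20% in these data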;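 further: 0% = DMSO wells while the 100% control is not disclosed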
KLK7 zymogen act: proKLK7 (human) activation, primary screen | purified proKLK7, EDANS-DABCYL substrate fluorescence; 100% is mature enzyme control, 0% vehicle | activation, % at 7 µM | 370,000 compounds, 0.9% hits;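 active means activation above the mean of all tested compounds plus 3 SD, computed per campaign excluding outliers beyond control limits, cut at about 13% in these data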
ADAM17 inh: ADAM17 inhibition, QFRET primary screen; P78536; 370,000 compounds, 0.83% hits; inhibition, % at 6.95 µM; recombinant ADAM17, EDANS/DABCYL FRET peptide cleavage; AID 720648;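 active means inhibition above the mean of compounds lying between control limits plus 3 SD, set per campaign, cut at about 8.5% in these data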;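 further: 0% = DMSO-only wells as the low control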
Target sequence (P78536 215-824 limits assumed): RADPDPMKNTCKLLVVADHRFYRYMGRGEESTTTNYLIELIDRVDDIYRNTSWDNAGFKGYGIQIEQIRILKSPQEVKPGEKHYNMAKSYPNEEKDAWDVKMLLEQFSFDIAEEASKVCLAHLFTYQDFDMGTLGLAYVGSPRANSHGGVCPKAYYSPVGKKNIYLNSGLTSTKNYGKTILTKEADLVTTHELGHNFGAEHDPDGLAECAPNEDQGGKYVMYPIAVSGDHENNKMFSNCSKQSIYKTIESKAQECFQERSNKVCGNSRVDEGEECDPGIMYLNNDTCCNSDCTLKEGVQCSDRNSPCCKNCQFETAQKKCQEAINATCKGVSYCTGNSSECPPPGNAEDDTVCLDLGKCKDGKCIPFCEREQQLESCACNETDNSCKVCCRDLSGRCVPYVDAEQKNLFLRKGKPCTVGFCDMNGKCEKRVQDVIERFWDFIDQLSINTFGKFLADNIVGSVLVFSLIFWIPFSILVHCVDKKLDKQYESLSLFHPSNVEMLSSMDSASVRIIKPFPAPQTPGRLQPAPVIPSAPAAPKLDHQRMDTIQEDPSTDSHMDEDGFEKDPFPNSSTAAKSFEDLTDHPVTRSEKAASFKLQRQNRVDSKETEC
V-ATPase pHluor: regulators of yeast V-ATPase proton transport; S. cerevisiae, pHLuorin cytosolic pH fluorescence; response, % at 10 µM; 350,000 compounds, 0.37% hits; AID 504577; in the data active means response mostly above about 7.3%, no sharp cut-off; inactive means mostly below about 5.4%; further: actives read high
ADAM10 ctr: counter-screen for ADAM17 exosite inhibitors: inhibitors of human ADAM10; shares compounds with ADAM17 inh; inhibition, % at 6.95 µM; recombinant ADAM10, EDANS/DABCYL FRET peptide cleavage, 3 h; AID 743256; 2,900 compounds, 47% hits;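 active means mean inhibition over the triplicate runs exceeds the activity threshold set in the earlier primary screen, cut at about 20% in these data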;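 further: 0% = DMSO wells and 100% = marimastat wells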
ADAM17 confirm: confirmation of inhibitors of human ADAM17; recombinant ADAM17, EDANS/DABCYL QFRET peptide cleavage; shares compounds with ADAM17 inh; 2,900 compounds, 65% hits; inhibition, % at 6.95 µM;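 active means mean inhibition across replicates above the hit cutoff set in the primary screen, cut at about 8.5% in these data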;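 further: 0% = DMSO wells and 100% = marimastat wells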
Active calls of the source: *; i = inactive; · = not tested or not shown. A selection: hits, their analogues and other compounds. The true share with any hit is near 2.3%.

SMILES	ADAM10 inh	KLK7 zymogen act	ADAM17 inh	V-ATPase pHluor	ADAM10 ctr	ADAM17 confirm
CCCCC(CC)COC1(c2ccccc2)OC(=O)c2ccccc21 (stereo not given)	3	0	10*	-2	-1	0
CC1=NN(c2ccccc2)C(=O)/C1=C/c1cccs1	18	0	10*	10	1	0
CCN1CCN(c2cc(C)c3cc(NC(=S)N4CCN(c5ccccc5)CC4)ccc3n2)CC1	-347	10	-120	2	·	·
O=C(COC(=O)CCc1ccc(S(=O)(=O)N2CCCCC2)cc1)Nc1cccc2ccccc12	18	1	13*	-4	26*	12*
O=C(O)c1c2c(nc3ccccc13)/C(=C/c1ccc(OC(F)F)cc1)CCC2	-71	2	-36	0	·	·
CCN(CC)CCCNC(=O)CSc1nnc(-c2ccncc2)n1-c1ccc(OC)cc1	-3	0	-4	·	·	·
CC(NC(=O)c1ccco1)C(=O)N1CCN(c2ccccc2)CC1 (stereo not given)	-5	-1	9.2*	-2	-8	0
CCCCCCN1CCN(C2CN(Cc3cn(Cc4ccc(Cl)cc4)nn3)S(=O)(=O)C2)CC1 (stereo not given)	4	-1	8.9*	·	-3	0
O=C1Nc2ccccc2C1Cc1ccccn1 (stereo not given)	-5	0	-2	0	·	·
CCOc1ccc(NS(=O)(=O)c2ccc3c(c2)CCN3C(=O)CCC(=O)O)cc1	14	-1	9.8*	-2	-3	0
CCN(CC)S(=O)(=O)c1cccc(-c2n[nH]c(=S)n2/N=C/c2ccc(OC)cc2)c1	13	0	5	3	·	·
CCN(CC)C(=O)CN(c1cc2c(cc1OC)oc1ccccc12)S(=O)(=O)c1ccc(C)cc1	19	0	16*	-2	0	8
O=C(NC(Nc1nc2ccc([N+](=O)[O-])cc2s1)(C(F)(F)F)C(F)(F)F)c1cccnc1	18	0	9	3	·	·
COc1cccc(CNc2ccc([N+](=O)[O-])cc2C)c1	17	1	12*	0	15	12*
COc1ccc2c(c1)C(=O)N1[C@H]3c4cc(C)ccc4OC[C@@H]3[C@H](c3ccccc3)[C@]1(C)C(=O)N2	14	-4	8.9*	1	6	9.6*
Nc1ccn([C@@H]2O[C@H](C(=O)N[C@H](Cc3ccccc3)C(=O)N[C@H]3CCCCNC3=O)[C@@H](O)[C@H]2O)c(=O)n1	1	0	-1	·	·	·
COc1ccccc1CCn1cnc(-c2ccc(OC)c(OC)c2)c1CC(C)C	-16	1	-5	·	·	·
N#Cc1nc(-c2ccccc2)oc1NCC1CCCO1 (stereo not given)	i	8	-265	-2	·	·
CN1CC(c2ccccc2)C2(SC(=S)N(Cc3ccco3)C2=O)C12C(=O)Nc1ccccc12 (stereo not given)	26*	0	10*	-2	37*	24*
CC(C)Cn1c(N)c(C(=O)NCC2CCCO2)c2nc3ccccc3nc21 (stereo not given)	i	-28	i	-1	·	·
CCOCCn1c(COc2ccccc2)nc2ccccc21	3	0	9.4*	0	-9	-3
Cn1c(=O)c(-c2ccccc2)c(O)c2ccccc21	-7	0	-3	0	·	·
Cc1cccc(C)c1N=Nc1c(C)cc(O)cc1C	19	0	9.9*	-1	45*	20*
Cc1ccc(S(=O)(=O)N(C)CC(=O)O/N=C(\N)c2cccc(Br)c2)cc1	8	0	12*	-3	11	9.7*
Cc1ccc(NC(=O)CN(C)C(=O)/C=C/c2cccc(F)c2)cc1	0	0	-5	2	·	·
SMILES	ADAM10 inh	KLK7 zymogen act	ADAM17 inh	V-ATPase pHluor	ADAM10 ctr	ADAM17 confirm
COc1ccc(-n2c(=S)[nH]c3c(oc4ccccc43)c2=O)cc1	6	-1	9.2*	-2	3	6
CCCCCCC(=O)NC1CCCCN(Cc2ccc(C)cc2)C1=O (stereo not given)	1	0	-1	·	·	·
Cc1ccccc1C(=O)N(C)[C@H]1C[C@H]2c3[nH]c4c(-c5ccccc5)cccc4c3CCN2C(=O)[C@H]1[C@H](C)O	-28	2	-3	·	·	·
C[C@H]1CN(S(=O)(=O)C(C)(C)C)[C@H](CCO)/C1=C\CCO	-2	-1	3	·	·	·
COc1cccc(C(=O)OCn2nnc3ccccc3c2=O)c1OC	6	0	8.9*	2	0	0
COc1ccc(-c2c(NC(C)=O)n(C)c3ccccc3c2=O)cc1	-191	10	-48	-1	·	·
COC(=O)[C@]12C[C@H](CC(=O)NCc3cccc(C(F)(F)F)c3)C(=O)N(Cc3ccc4c(c3)OCO4)C1=C[C@H](C(C)(C)C)O[C@@H]2C	19	-1	13*	·	54*	19*
COCCN1C(=O)Cc2c1nc(N)c1c(N)nc(N3CCN(c4ccc(F)cc4)CC3)c(C#N)c21	-12	-1	-4	0	·	·
Cc1cc(Oc2cccnc2)ccc1NC(=O)CCc1c[nH]c2ccccc12	-13	0	-8	·	·	·
COC(=O)[C@]12CCCCC=C1N(CCc1ccc(OC)c(OC)c1)C(=O)[C@H](CC(=O)NCc1cccc(C(F)(F)F)c1)C2	13	1	8.8*	·	24*	15*
O=C(Nc1ccc2c(c1)OCCO2)C(c1ccnc2ccccc12)N1CCN(c2ccc(C(F)(F)F)cn2)CC1 (stereo not given)	16	-1	11*	·	54*	25*
COc1ccc(CNC(=O)C[C@H]2C[C@H](C(=O)N(C(C)C)C(C)C)[C@@]3(C)c4[nH]c5cc(CCC(=O)N(C)C)ccc5c4CCN3C2=O)cc1OC	-1	2	-2	4	·	·
COc1ccc(N(CC(=O)Nc2cc(C)cc(C)c2)S(=O)(=O)c2ccccc2[N+](=O)[O-])c(OC)c1	13	0	7	1	·	·
CCOC(=O)N1CCN(Cc2ccc3ccccc3c2)CC1	-3	1	-1	0	·	·
COc1ccc(C2=Nn3c(nnc3-c3ccccc3F)SC2)cc1OC1CCCC1	27*	1	11*	-2	24*	17*
CC(C)c1c(C(=O)N/N=C/c2ccc(C(F)(F)F)cc2)nnn1-c1nonc1N	18	1	9.8*	4	22*	14*
CCOc1ccc(S(=O)(=O)c2ccc(C)cc2)c2c1no[n+]2[O-]	7	0	11*	6	2	5
CCCCn1nnnc1C(c1cc2ccccc2o1)N1CCN(c2cc(C)nc3ccccc23)CC1 (stereo not given)	10	-2	8.8*	·	-13	1
C[C@H](NC(=O)c1nc[nH]c1C(=O)NCc1ccc(CNC(=O)OC(C)(C)C)cc1)C(=O)OCc1ccccc1	15	1	10*	2	37*	21*
O=C(Nc1ccccc1Cl)O[C@@H]1CC[C@@]23CCCN2C(=O)CCC[C@H]3C1	4	·	-1	·	·	·
